Screening data deposited in PubChem by ICCB-Longwood Screening Facility, Harvard Medical School.
Anaer choline gr: inhibitors of anaerobic choline-dependent gram-negative bacterial growth; calls only; Gram-negative bacterium anaerobic choline minimal medium, absorbance growth; active compounds read low; 55,000 compounds, 0.2% hits; call rule not given here
Starred values were filed as active, the others as inactive. This is one part of a sample in which hits are shown more often than they occur.

`CN1C2CCC1CC(OC(c1ccccc1)c1ccccc1N)C2` (stereo unspecified) gave Anaer choline gr inactive.
`CN1C2CCC1CC(OC(c1ccc(F)cc1)c1ccc(F)cc1)C2` (stereo unspecified) gave Anaer choline gr active.
Screening O=C(Cc1c(Sc2ccc(F)cc2)[nH]c2ccccc12)N1CCN(Cc2ccccc2)CC1 returned Anaer choline gr inactive.
For Fc1ccc(F)c(C2NCCc3[nH]cnc32)c1 (stereo unspecified) the results were Anaer choline gr inactive.
`Fc1ccc(C(OCCN2CCN(CCCc3ccccc3)CC2)c2ccc(F)cc2)cc1` gave Anaer choline gr inactive.
`CN1C2CCC1CC(OC(c1ccccc1)c1ccc(Cl)cc1)C2` (stereo unspecified) gave Anaer choline gr active.
For Cn1c(O)c(C2=NNC(c3ccccc3)C2)c(=O)n(C)c1=O (stereo unspecified) the results were Anaer choline gr inactive.
For O=C1CSC(c2ccsc2)c2c(-c3ccc(Cl)cc3)nn(-c3ccccc3)c2N1 (stereo unspecified) the results were Anaer choline gr inactive.
`O=[N+]([O-])/C=C/c1ccc2c(c1)OCO2` gave Anaer choline gr inactive.
`O=C(Oc1ccc([N+](=O)[O-])cc1)N1CCC(C(O)(c2ccc3c(c2)OCO3)c2ccc3c(c2)OCO3)CC1` gave Anaer choline gr inactive.
